Source: PubChem BioAssay
Mdm2 MdmX PPI: human Mdm2/MdmX binding inhibition | O15151+Q00987 | SaOS-2 split-luciferase Mdm2/MdmX complementation, luminescence | inhibition, % at 8 µM | hit rate 3% among 330,000;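 active = inhibition of at least 50% at 8 µM in the primary screen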
Target sequence (O15151 whole entry, looked up): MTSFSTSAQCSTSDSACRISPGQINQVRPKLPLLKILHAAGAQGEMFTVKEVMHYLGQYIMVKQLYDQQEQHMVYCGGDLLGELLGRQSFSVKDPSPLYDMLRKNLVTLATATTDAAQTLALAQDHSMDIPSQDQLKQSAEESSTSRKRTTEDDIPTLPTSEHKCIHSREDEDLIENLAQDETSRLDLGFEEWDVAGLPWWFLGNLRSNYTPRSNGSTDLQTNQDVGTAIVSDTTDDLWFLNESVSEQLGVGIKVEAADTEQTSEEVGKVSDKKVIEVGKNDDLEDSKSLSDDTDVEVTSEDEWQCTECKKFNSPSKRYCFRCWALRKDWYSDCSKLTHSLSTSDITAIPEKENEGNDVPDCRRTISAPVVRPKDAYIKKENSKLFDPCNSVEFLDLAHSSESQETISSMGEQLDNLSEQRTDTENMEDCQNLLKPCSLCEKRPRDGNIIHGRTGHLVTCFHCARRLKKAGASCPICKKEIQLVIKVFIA
Target sequence (Q00987 whole entry, looked up): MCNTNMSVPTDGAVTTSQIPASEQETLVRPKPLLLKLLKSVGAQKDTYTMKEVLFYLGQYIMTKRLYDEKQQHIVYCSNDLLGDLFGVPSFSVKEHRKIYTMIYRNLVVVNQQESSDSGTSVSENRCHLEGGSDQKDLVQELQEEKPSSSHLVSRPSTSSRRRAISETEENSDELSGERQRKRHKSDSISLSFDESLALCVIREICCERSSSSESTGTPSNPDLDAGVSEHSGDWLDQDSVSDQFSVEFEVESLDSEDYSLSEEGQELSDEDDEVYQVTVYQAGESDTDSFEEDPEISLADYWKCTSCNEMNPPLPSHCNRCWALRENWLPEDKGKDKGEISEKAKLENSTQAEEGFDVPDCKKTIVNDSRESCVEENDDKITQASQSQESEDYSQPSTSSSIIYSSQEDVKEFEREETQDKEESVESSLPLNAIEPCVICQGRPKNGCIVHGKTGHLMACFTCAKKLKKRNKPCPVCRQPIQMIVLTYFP
Beta cell apopt: blocks beta cell apoptosis; INS-1E cytokine-induced death, ATP luminescence, 48 h; percent of positive-control rescue, neutral wells zero; protection from apoptosis, % (no concentration beside the values); hit rate 0.8% among 300,000;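 active = Every replicate reaches about 75%, or at least half do and their mean reaches it too, limit read from the data; inconclusive = At least half of replicates reach the limit but their mean does not; inactive = Under half of replicates reach the limit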;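 also: 0% = cytokine-treated negative control wells and 100% = positive control rescue; higher means more ATP so stronger rescue from cytokine killing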
MPTP inh: blocks calcium-induced mitochondrial swelling; isolated mouse mitochondria, Ca2+ swelling absorbance, 30 min; inhibition, % at 10 µM; hit rate 1.4% among 360,000; AID 602449;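 active = inhibition of 50% or more, scaled per plate between neutral and stimulator controls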;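 also: 0% = DMSO wells given calcium and 100% = 1 mM EGTA wells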
CSC inhib: blocks cancer stem cells; cancer stem cell-like cells viability, luminescence; hit rate 1.1% among 300,000; AID 2717; inhibition, % at 7.5 µM; in the data active = inhibition above about 75%; inconclusive = no clear call, values can overlap the other calls; tested in HMLE shEcad cells
Calb FLC: affects C. albicans growth with fluconazole; C. albicans CaCi-2 (fluconazole-resistant clinical isolate) + fluconazole, Alamar Blue growth, 48 h; growth inhibition, % (test concentration not listed); hit rate 0.57% among 300,000; AID 1979;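 active = growth inhibition above about 58% in most replicates, limit read from the data, passing the limit was not always enough; inconclusive = exactly half the replicates above a set limit; inactive = most replicates below a set limit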;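 also: all wells also contain fluconazole at 8 µg/ml as a sub-toxic cotreatment; 0% = median of DMSO wells and 100% = median of geldanamycin control wells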
Mdm2-MdmX conf: confirmation of human Mdm2/MdmX interaction inhibitors; shares compounds with Mdm2 MdmX PPI; inhibition, % at 8 µM; AID 489028; hit rate 55% among 10,000; Mdm2-MdmX binding, luminescent assay; in the data active = inhibition above about 40%
Full FLuc ctr: counter-screen for Mdm2/MdmX inhibitors: full-length luciferase | shares compounds with Mdm2 MdmX PPI | SaOS-2 full-length luciferase counterscreen, luminescence | inhibition, % at 8 µM | hit rate 77% among 6,200 | AID 504607;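 active = mean inhibition at 8 µM reaching about 37%, which flags the compound as non-specific, limit read from the data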;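 also: p53-null SaOS-2 cells with luciferase driven by a doxycycline-inducible promoter; compound on cells about two nights before reading with doxycycline added after day one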
* hit, by the source's call. Rows were chosen to be rich in hits. Some 4.8% of all compounds tested hit in one or more screens of this group.

`Oc1c(Cl)cc(Cl)cc1/C=N/Nc1ncc(Br)cn1` gave Mdm2 MdmX PPI 67*, Beta cell apopt 86*, MPTP inh -1, CSC inhib -2, Calb FLC 3, Mdm2-MdmX conf 69* and Full FLuc ctr 23.
Screening CN(C)CCCn1cnc2c(c1=N)C(c1ccccc1)c1ccc3ccccc3c1O2 (stereo not drawn) returned Mdm2 MdmX PPI 100*, Beta cell apopt 98*, MPTP inh -4, CSC inhib 104*, Calb FLC 9, Mdm2-MdmX conf 100* and Full FLuc ctr 52*.
For CCCCN(CC)CCCNC(=O)c1cc2c(-c3ccc(OC)c(OC)c3)nn(C)c2s1 the results were Mdm2 MdmX PPI 57*, Beta cell apopt -1, MPTP inh 3, CSC inhib -2, Calb FLC -9, Mdm2-MdmX conf 67* and Full FLuc ctr 82*.
For CCCCNC(=O)c1ccc(NC(=O)CC2SC(N3CCCC3)=NC2=O)cc1 (stereo not drawn) the results were Mdm2 MdmX PPI 11, Beta cell apopt 4 and MPTP inh 0.
Screening COc1cccc(-c2nnc(NC(=O)c3ccc(Cl)s3)o2)c1 returned Mdm2 MdmX PPI 61*, MPTP inh -23, CSC inhib 51, Calb FLC 35 and Mdm2-MdmX conf 17.
Cc1cc(NC(=O)C(C)Sc2nc(-c3cccs3)nc3ccccc23)no1 (stereo not drawn) was read as Mdm2 MdmX PPI 84*, MPTP inh 0, Mdm2-MdmX conf 52* and Full FLuc ctr 68*.
For COc1nc(OC)nc(Oc2ccc(Cl)cc2[N+](=O)[O-])n1 the results were Mdm2 MdmX PPI -3, Beta cell apopt -11, MPTP inh -1, CSC inhib -7 and Calb FLC -2.
NC(=O)N=Nc1c2[nH]c3ccccc3nc-2c2ccccc12 was read as Mdm2 MdmX PPI 82*, Beta cell apopt 62, MPTP inh 2, CSC inhib 58, Calb FLC -9, Mdm2-MdmX conf 52* and Full FLuc ctr 65*.
Screening CN(CCc1ccccc1)C(c1cc2ccccc2o1)c1nnnn1C(C)(C)C (stereo not drawn) returned MPTP inh 1.
For CNC(=O)N(O)C1N(NC(=O)Nc2cccc3ccccc23)C(=S)SC1(C)C (stereo not drawn) the results were Mdm2 MdmX PPI -1, Beta cell apopt 18, MPTP inh -2, CSC inhib 23 and Calb FLC 4.
For COC(=O)CN(c1ccccc1)S(=O)(=O)c1cc(Br)ccc1OC the results were Mdm2 MdmX PPI -12, Beta cell apopt -6, MPTP inh 0, CSC inhib -23 and Calb FLC 19.
Cc1nc(C(=O)NC2CCCCC2)sc1C1(C)CC(c2cccc([N+](=O)[O-])c2)=NO1 (stereo not drawn) was read as Mdm2 MdmX PPI 39, Beta cell apopt 12, MPTP inh -2, CSC inhib 16 and Calb FLC -18.
`Cc1cccc(Cc2cnc(N3C(=N)SC(c4ccccc4)C3=O)s2)c1` (stereo not drawn) gave Mdm2 MdmX PPI 22, Beta cell apopt 12, MPTP inh -6, CSC inhib -11 and Calb FLC -2.
Screening CCOc1ccccc1NC(=O)Cn1nnc(-c2ccc(OCC)c(OCC)c2)n1 returned Mdm2 MdmX PPI 88*, MPTP inh 2, Calb FLC 1 and Mdm2-MdmX conf 7.
O=S(=O)(Nc1ccccc1F)c1cccc(NC(=S)NCCN2CCOCC2)c1 was read as Mdm2 MdmX PPI 15, Beta cell apopt 1, MPTP inh -1 and CSC inhib 1.
For CC(C)(C)OC(=O)NCc1ccc(NC(=O)c2nc[nH]c2C(=O)N[C@@H](Cc2ccccc2)C(=O)OCc2ccccc2)cc1 the results were Mdm2 MdmX PPI 60*, Beta cell apopt -1, MPTP inh 0, CSC inhib -25, Calb FLC 15 and Mdm2-MdmX conf 16.
`CCOC(=O)Cn1c(COc2ccccc2OC)[n+](C)c2ccccc21` gave Mdm2 MdmX PPI 32, Beta cell apopt 1, MPTP inh 2, CSC inhib -15 and Calb FLC 1.
For CCOC(=O)CNC(=O)N1CCCC(Cc2ccccc2)(C(=O)OCC)C1 (stereo not drawn) the results were Beta cell apopt -1, MPTP inh 1, CSC inhib 9 and Calb FLC -1.
Screening O=C(NCCCCc1ccccc1)c1ccccc1 returned Mdm2 MdmX PPI -23, Beta cell apopt 2, MPTP inh -2, CSC inhib -16 and Calb FLC -7.
COc1ccc(NC(=O)c2nc(C)c(C3(C)CC(c4cccnc4)=NO3)s2)cc1 (stereo not drawn) was read as Mdm2 MdmX PPI 60*, Beta cell apopt 13, MPTP inh 0, CSC inhib 6, Calb FLC -17, Mdm2-MdmX conf 59* and Full FLuc ctr 66*.
For CCOc1ccc(S(=O)(=O)NCc2ccccn2)cc1NC(=O)c1ccccc1 the results were Mdm2 MdmX PPI 58*, MPTP inh 0, CSC inhib 51, Calb FLC 4, Mdm2-MdmX conf 75* and Full FLuc ctr 57*.
Screening O=C(OCn1ncc(Br)c(Br)c1=O)c1ccc(F)cc1 returned Mdm2 MdmX PPI 99*, Beta cell apopt 100*, MPTP inh 1, CSC inhib -43, Calb FLC -11, Mdm2-MdmX conf 100* and Full FLuc ctr 0.
CN(C)S(=O)(=O)n1cc(/C=C(\NC(=O)c2ccccc2Cl)C(=O)N2CCOCC2)c2ccccc21 was read as Mdm2 MdmX PPI 62*, Beta cell apopt 0, MPTP inh -1, CSC inhib -1, Calb FLC 34 and Mdm2-MdmX conf -5.
Screening COc1cc2c(-c3ccc4cc[nH]c4c3)c(-c3ccc(C#N)cc3)oc(=O)c2cc1OC returned Mdm2 MdmX PPI 59*, Beta cell apopt 27, MPTP inh 0, CSC inhib 39, Mdm2-MdmX conf 35 and Full FLuc ctr 52*.
Screening O=C1NC[C@H](Cc2ccc(O)cc2)N(C[C@@H]2CCCN2C[C@H](Cc2ccc(O)cc2)N2C[C@H](Cc3ccccc3)N(CCc3ccccc3)C(=O)C2=O)C1=O returned MPTP inh -2.
For CCc1nc2ccc(C(=O)Nc3cccc(OCC(=O)N(C)C)c3)cn2c1N(CC)CCOC the results were MPTP inh 1.
Screening C#CCn1c(S(=O)(=O)Cc2ccc(F)cc2)nc(-c2ccccc2)c1-c1ccccc1 returned Mdm2 MdmX PPI 97*, Beta cell apopt 20, MPTP inh 0, CSC inhib 54, Calb FLC 34, Mdm2-MdmX conf 91* and Full FLuc ctr 52*.
Cc1ccc(S(=O)(=O)NCC(C)n2nc(C)cc2C)cc1 (stereo not drawn) was read as Mdm2 MdmX PPI 3, Beta cell apopt -5, MPTP inh -1, CSC inhib -6 and Calb FLC 2.
Screening Cn1cc([N+](=O)[O-])c(C(=O)NCc2ccccc2)n1 returned Mdm2 MdmX PPI 7, Beta cell apopt -3, MPTP inh 2, CSC inhib 2 and Calb FLC 1.
